# Source: PubChem BioAssay
# Rab9 prom act: Rab9 promoter activation; Potency, µM (doses to about 9.22 µM), without a hit: at the top dose activation, negative = inhibition, usual class: activators; Huh7 Rab9 promoter-luciferase reporter, luminescence, 24 h; actives 2.8% (n = 320,000); further: % of control where 0% means no effect; nearly all actives have a fitted effect of over 60% in size
#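 Huh7 reporter line, Rab9 promoter upstream of luciferase. Compound exposure 24 h at 37 °C in reduced-serum medium with 10% FBS. Read-out: luminescence.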
# ELG1 repair inh: blocks ELG1-dependent DNA repair in HEK293T cells. HEK293T ELG1-luciferase reporter, luminescence, 16 h; DNA damage induced by 5-fluorouridine. Potency, µM (doses to about 46.1 µM), for inactives: at the highest dose activity change, negative = inhibition, usual class: inhibitors. actives 2.3% (n = 330,000); further: on the % scale 0 is the no-effect control and ±100 the full control effect; nearly all actives have a fitted effect of over 55% in size
#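 Cells (2,000 per well) received 5-fluorouridine plus test compound or DMSO and were incubated 16 hr at 37 °C, 5% CO2. Luciferase activity was read by luminescence 30 min after ONE-Glo addition; signal suppression marked inhibition of damage-induced ELG1 function.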
# NPC1 promoter act: activates the NPC1 promoter; Potency, µM (series often up to 9.22 µM), without a hit: at the top dose activation, actives largely listed as activators; actives 2.4% (n = 320,000); Huh7 NPC1 promoter luciferase reporter, 24 h; AID 485313; further: % of control where 0% means no effect; nearly all actives have a fitted effect of over 60% in size
#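 Huh7 reporter cells (NPC1 promoter driving luciferase) are dosed with compound for 24 h at 37 °C, 5% CO2; luciferase detection reagent is then added and luminescence measured after 10 min at ambient temperature.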
# FLuc counter: firefly luciferase modulation, counter-screen for miR-21 project; actives 6.9% (n = 360,000); AID 588342; purified FLuc, Km substrates, luminescence inhibition; Potency, µM (doses to about 57.5 µM), inactives show at the top dose activity change, negative = inhibition, hits mostly inhibitors; P08659;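 further: plate controls were vehicle for no effect and reference inhibitor for full effect; nearly all actives have a fitted effect of over 55% in size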
# Target sequence (P08659 whole entry, looked up): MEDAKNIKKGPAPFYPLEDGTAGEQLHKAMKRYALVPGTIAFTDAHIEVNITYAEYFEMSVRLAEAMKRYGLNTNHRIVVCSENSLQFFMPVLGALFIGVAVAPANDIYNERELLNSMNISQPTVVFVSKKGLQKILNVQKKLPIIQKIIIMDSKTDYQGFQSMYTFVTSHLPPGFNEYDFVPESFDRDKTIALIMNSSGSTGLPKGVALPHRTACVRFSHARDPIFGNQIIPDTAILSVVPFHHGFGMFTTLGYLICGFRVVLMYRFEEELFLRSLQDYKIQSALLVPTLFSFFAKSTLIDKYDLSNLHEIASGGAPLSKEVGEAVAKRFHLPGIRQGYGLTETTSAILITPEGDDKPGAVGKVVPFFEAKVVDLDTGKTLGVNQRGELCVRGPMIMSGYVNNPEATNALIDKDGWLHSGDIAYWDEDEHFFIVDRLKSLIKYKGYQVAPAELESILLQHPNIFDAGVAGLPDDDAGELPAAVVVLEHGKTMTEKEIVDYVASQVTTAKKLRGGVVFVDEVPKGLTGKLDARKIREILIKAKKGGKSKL
#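 Purified P. pyralis luciferase (10nM final) with 10uM D-luciferin and 10uM ATP (Km levels) in 50mM Tris acetate pH 7.5, 10mM Mg acetate, 0.01% Tween-20, 0.05% BSA; qHTS 6-point titration, ~60 µM downward; luminescence read.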
# ELG1 genotox: induces genotoxicity in HEK293T cells with luciferase-tagged ELG1. AID 504466. Potency, µM (highest dose often 46 µM), without a hit: at the highest dose activity change, positive = activation, most hits filed as activators. actives 1.3% (n = 330,000). HEK293T ELG1-luciferase reporter, luminescence, 16 h; further: % of control where 0% means no effect; nearly all actives have a fitted effect of over 60% in size
#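 Genotoxic stress is detected as increased luminescence from luciferase-tagged ELG1 in HEK293T cells, measured with ONE-Glo after a 16 hr treatment at 37 °C.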
# SMN2 splice up: SMN2 splice variant enhancement; HEK293 SMN2-luciferase splicing reporter, luminescence, 30-36 h; Potency, µM (highest dose often 46.1 µM), inactives show at the highest dose activity change, positive = activation, hits mostly activators; actives 2.8% (n = 210,000); AID 1458; further: % of control where 0% means no effect; nearly all actives have a fitted effect of over 55% in size
#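 HEK293 cells carry an SMN2 […]–luciferase reporter in which exon 7 inclusion puts luciferase in frame. Cells were plated 10-12 h before compound addition, then incubated 30-36 h at 37C. ONE-Glo luminescence was read; sodium butyrate at 4.5 mM final served as control.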
# * marks the source's active call; other numbers are inactive results; ? = inconclusive; / = not tested or not shown; [ ] = another dose, or the depositor's remark. The list is not random: actives were taken first. Their share in the collection is about 9.4%. The call rests on the fitted dose curve; in most records, active means well fitted curve in the direction sought with a large enough effect; inconclusive means small, poorly fitted or top-dose-only effect, or another doubt; inactive means no such curve, though single readings can be large; an effect the other way counts as inactive or inconclusive. Potency means the concentration at half of the fitted maximal effect.
SMILES,Rab9 prom act,ELG1 repair inh,NPC1 promoter act,FLuc counter,ELG1 genotox,SMN2 splice up
CCCC(=O)Nc1cccc(-c2nc3ccccc3c(=O)o2)c1,17.1%,?,1.1%,1.35µM*,-4.1%,/
O=C(O)c1cccc(N/N=C/C2=C(Cl)c3cc(Cl)ccc3SC2)c1,0.794µM*,?,0.316µM*,1.35µM*,0.58µM*,0.501µM*
CC(=O)c1c(C)[nH]c(C(=O)OCc2ccc(Br)cc2)c1C,2.1%,18.3µM*,2.8%,?,?,-74.2%
COc1ccc(OC)c(NC(=O)C2Cc3ccccc3CN2S(=O)(=O)c2ccc(F)cc2)c1 (stereo not drawn),/,/,/,1.1%,/,-7.5%
O=C(c1cc(-c2ccc(F)cc2)on1)N1CCCc2ccccc21,?,?,22.1%,10.7µM*,?,?
O=C(COc1ccc([N+](=O)[O-])cc1)N1CCN(c2nnc(-c3ccccc3)c3ccccc23)CC1,-7.4%,-12.7%,-2.6%,3.1%,-0.5%,/
O=[N+]([O-])c1cccc(N/N=C/c2cc([N+](=O)[O-])ccc2O)c1,29.7%,?,?,?,?,20.4%
CN(C(=O)c1nn(C)c2c1COc1ccccc1-2)c1cccc(C(F)(F)F)c1,/,/,/,3.6%,/,/
COc1ccc(-c2csc(NC(=O)c3ccccc3Br)c2C(=O)O)cc1,-5.4%,8.4%,-4.4%,?,-3.0%,/
CCNC(=O)CSc1nnc(CN2CCCCCC2=O)n1-c1ccccn1,-0.3%,12.4%,-3.1%,-0.6%,0.3%,-3.6%
O=C(Nc1ccncc1)c1ccc2c(c1)OCCO2,8.5%,-28.2%,0.0%,16.9µM*,4.6%,-25.8%
OCc1ccc2c(c1)c(-c1ccc3c(c1)OCCO3)c(-c1ccccc1)n2-c1ccccc1,0.0%,16.4µM*,6.4%,0.9%,-8.9%,/
Cc1ccc(C)c(NC(=O)Cn2cc(C(=O)C3CCCCC3)c3ccccc32)c1,/,/,/,0.1%,/,5.6%
CCOc1ccc(-c2cc(C(=O)O)c3ccccc3n2)c(OCC)c1,-2.3%,?,-1.2%,16.9µM*,-1.7%,117.6%
c1csc(-c2nnc(N3CCCCCC3)c3ccccc23)c1,10.3%,?,4.1%,3.01µM*,0.5%,/
COc1ccc2nc(NC(=O)c3ccc(S(=O)(=O)N4CCCC(C)C4)cc3)sc2c1 (stereo not drawn),/,/,/,0.0%,/,/
Oc1ccc(/C=N/Nc2ncc(Br)cn2)c(O)c1,?,?,?,10.7µM*,14.6µM*,-22.6%
COc1ccc(NC(=O)/C=C/c2cc(Br)ccc2OC)cc1,6.5%,?,12.3%,?,-7.3%,-0.7%
COc1ccc(Cl)cc1C(=O)O/N=C(\N)c1ccccn1,13.0%,?,3.98µM*,?,?,/
COc1ccccc1NC(=O)c1sc(-c2ccc(Cl)cc2)cc1N,/,/,/,-16.4%,/,-25.0%
O=C(Nc1ccc(-c2ccc(N3CCCCC3)nn2)cc1)c1ccco1,2.82µM*,?,?,4.78µM*,?,/
Oc1ccc(/C=N/Nc2nccnc2Cl)c(O)c1,-11.1%,?,0.6%,23.9µM*,?,-31.7%
CCc1nn(CC(=O)N2CCC(C)CC2)c(=O)c2cc3occc3n12,/,/,/,-1.6%,/,/
COc1ccc(-n2nc(C(=O)NCC(=O)NCCc3ccc(OC)c(OC)c3)c3ccccc3c2=O)cc1Cl,-3.4%,6.51µM*,-0.6%,0.0%,-4.0%,/
Cc1cc(C)c(S(=O)(=O)Nc2cc(-c3cn4ccccc4n3)ccc2C)cc1C,/,/,/,?,/,5.7%
SMILES,Rab9 prom act,ELG1 repair inh,NPC1 promoter act,FLuc counter,ELG1 genotox,SMN2 splice up
Cc1ccc(NC(=O)CCc2c(C)nc3ncnn3c2C)cc1Cl,/,/,/,5.6%,/,-26.0%
O=C(O)CNC(=O)c1ccc(CO)o1,/,/,/,/,/,0.6%
N#CCCN1CCN(C(=S)c2ccc(-c3ccc(Cl)c(Cl)c3)o2)CC1,25.7%,?,13.1%,15.1µM*,?,8.6%
COc1cc(/C=N/Nc2nc3ccccc3[nH]2)ccc1O,2.6%,?,4.0%,4.78µM*,?,62.9%
COc1ccc(/C=C2\SC(=S)N(CCC(=O)Nc3ccccc3C(=O)O)C2=O)cc1,-0.5%,2.4%,-4.7%,21.3µM*,-2.1%,/
O=C(Nc1ccc(N2CCOCC2)c(S(=O)(=O)Nc2ccccc2Cl)c1)c1ccccc1,-3.4%,18.3µM*,0.6%,-2.0%,-9.9%,/
CO[Si](CCCNCCC[Si](OC)(OC)OC)(OC)OC,/,/,/,/,/,-4.4%
COCc1cc(C)nc2sc3c(c12)NC(c1ccccc1C(=O)O)N(c1cccc(C(F)(F)F)c1)C3=O (stereo not drawn),/,/,/,?,/,-6.1%
COc1ccc(-c2nnc(SCC(C)C)o2)cc1,0.631µM*,?,1µM*,1.51µM*,?,/
c1ccc(CSc2ccc(-c3ccccn3)nn2)cc1,2.24µM*,?,0.794µM*,4.78µM*,2.31µM*,0.794µM*
Cc1nc(NC(=S)NC(=O)c2ccccc2)sc1C,3.16µM*,?,3.98µM*,?,?,/
NNC(=O)C(Cc1ccc(O)cc1)N1Cc2ccccc2C1=O (stereo not drawn),0.1%,-5.2%,2.0%,-1.3%,-2.7%,/
CCOCC(O)CNC(=O)c1ccc2nc(Cc3ccc(OC)c(OC)c3)oc2c1 (stereo not drawn),-2.7%,-7.6%,?,-4.2%,1.5%,/
